In PubChem BioAssay (NCATS):
Where “and” joins values, the source holds several entries; their conditions need not be identical. Identical values can stand only once. Records with an inconclusive call do not appear. A call without a number means that no potency is given here. Calls of active or inactive are those of the source. Calls come from the whole dose curve; as a rule, active = well fitted curve in the direction sought with a large enough effect; inconclusive = small, poorly fitted or top-dose-only effect, or another doubt; inactive = no such curve, though single readings can be large; an effect the other way counts as inactive or inconclusive. Positions of bridges follow the written chain, without caps; N, C: chain ends. Non-standard residues stand in square brackets, D forms with d. Residues, ends and D or L forms follow the SMILES beside them. ξ: configuration not given here. *: point of attachment. Octanoyl(6-Me) = CCC(C)CCCCC(=O)*; ξThr(3R) = C[C@@H](O)C(N)C(=O)O; dDab = NCC[C@@H](N)C(=O)O; Dab = NCC[C@H](N)C(=O)O

Legend:
[1] = qHTS Screen of the MIPE 4.0 Collection Against Ewings Sarcoma (TC32) (AID 1259256); conditions: TC32 Ewing sarcoma viability, CellTiter-Glo, 48 h; series mostly up to 45.8 µM; note: nearly all actives have a fitted effect of over 45% in size
Method in brief: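 CellTiter-Glo luminescence after 48 h compound exposure (titration) gave viability; percent activity used DMSO-treated cells as no inhibition and medium-only wells as full inhibition. Cells grown in RPMI/5% FBS, dosed 4 h post-seeding.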

[2] = P-glycoprotein substrates identified in KB-8-5-11 adenocarcinoma cell line, qHTS therapeutic library screen (AID 1346987); conditions: KB-8-5-11 (P-gp overexpressing) viability, CellTiter-Glo, 72 h; series mostly up to 44.5 µM; note: nearly all actives have a fitted effect of over 65% in size
Method in brief: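 P-gp-mediated resistance screen: KB-8-5-11 cells treated 72 h with compounds in dose-response. CellTiter-Glo viability.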

[3] = NS1 protein of Zika virus - qHTS assay to identify small molecule inhibitors in human HEK 293 cells (AID 1347053); conditions: HEK293 ZIKV MR766 infection, NS1 TR-FRET, 24 h; series mostly up to 46.1 µM; note: nearly all actives have a fitted effect of over 55% in size
Method in brief: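 Inhibition of NS1 expression was scored in HEK 293 cells given compound 1 h ahead of MR766 virus (MOI = 0.5). Following 24 h at 37 C, two anti-NS1 antibodies generated a TR-FRET signal, scaled between uninfected and infected controls.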

[4] = qHTS of pediatric cancer cell lines to identify multiple opportunities for drug repurposing: Primary screen for TC32 cells (AID 1347089); conditions: TC32 Ewing sarcoma viability, CellTiter-Glo luminescence, 48 h; series mostly up to 45.8 µM; note: nearly all actives have a fitted effect of over 60% in size
Method in brief: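 qHTS, TC32, 48 h drug treatment, CellTiter-Glo luminescence as a proxy for metabolically active cells; primary top concentration 46 µM (MIPE 11-pt, NPC 8-pt); confirmatory 11-pt.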

[5] = qHTS of pediatric cancer cell lines to identify multiple opportunities for drug repurposing: Primary screen for DAOY cells (AID 1347090); conditions: DAOY medulloblastoma viability, CellTiter-Glo luminescence, 48 h; series mostly up to 46 µM; note: nearly all actives have a fitted effect of over 55% in size
Method in brief: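 Cell viability, CellTiter-Glo luminescence; 500-1,000 cells/well, 8- or 11-point titration, 48 h compound exposure at 37 degrees C, 5% CO2. Controls: DMSO neutral, bortezomib 2.3 µM final as positive.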
Potency is the fitted concentration of half-maximal effect.

Structure (SMILES)	Potency [1]	Potency [2]	Potency [3]	Potency [4]	Potency [5]
COC[C@H](NC(=O)c1cnc(C)s1)C(=O)N[C@@H](COC)C(=O)N[C@@H](Cc1ccccc1)C(=O)[C@@]1(C)CO1	0.148 µM (active)	3.72 µM (active)	1.18 µM (active)	0.587 µM (active)	0.296 µM (active)
O=C1NCCc2[nH]c(-c3ccncc3)cc21	5.26 µM (active)	7.43 µM (active)	9.35 µM (active)	11.7 µM (active)	4.69 µM (active)
O=C1NC(=O)C(=Cc2ccc3nccc(-c4ccncc4)c3c2)S1	0.0743 µM (active)	0.418 µM (active)	0.743 µM (active)	0.523 µM (active)	0.235 µM (active)
C[C@@H]1CC[C@@]2(OC1)OC1CC3C4CC=C5CC(O)CCC5(C)C4CCC3(C)C1[C@@H]2C (stereo partly specified)	inactive	inactive	inactive	inactive	inactive
CCc1cnn2c(NCc3ccc[n+]([O-])c3)cc(N3CCCC[C@@H]3CCO)nc12	0.0235 µM (active)	0.235 µM (active)	0.148 µM (active)	0.131 µM (active)	0.0372 µM (active)
CC(C=CC=C(C)C=CC1=C(C)CCCC1(C)C)=CC=CC=C(C)C=CC=C(C)C=CC1=C(C)CCCC1(C)C	16.6 µM (active)	inactive	inactive	inactive	18.7 µM (active)
CCc1c(O)cc(O)c(C(=O)c2ccc(OCCN3CCOCC3)c(OC)c2)c1CC(=O)N(CCOC)CCOC	0.526 µM (active)	inactive	inactive	2.94 µM (active)	14.8 µM (active)
CC[C@H](CC[C@@H](C)[C@H]1CC[C@H]2[C@@H]3CC=C4C[C@@H](O)CC[C@]4(C)[C@@H]3CC[C@]12C)C(C)C	inactive	inactive	inactive	inactive	inactive
C[C@]12C=CC(=O)N[C@@H]1CC[C@H]1[C@H]3CC[C@@H](C(=O)Nc4cc(C(F)(F)F)ccc4C(F)(F)F)[C@@]3(C)CC[C@@H]12	inactive	inactive	inactive	inactive	inactive
C=CC(=O)Nc1cccc(Nc2nc(NC3CCC(N(C)C)CC3)nc3c2ncn3C(C)C)c1 (stereo unspecified)	0.418 µM (active)	inactive	11.8 µM (active)	1.47 µM (active)	0.003 µM (active)
O=C(O)C[C@H](O)C[C@H](O)C=Cc1c(C2CC2)nc2ccccc2c1-c1ccc(F)cc1	1.05 µM (active)	7.43 µM (active)	inactive	11.7 µM (active)	1.18 µM (active)
COc1ccc(Nc2nccc(NCCO)n2)cc1	inactive	inactive	inactive	inactive	inactive
O=C(O)C(=O)Nc1cccc(C2=NN=N[N]2)c1	inactive	inactive	inactive	inactive	inactive
NC(=O)Nc1sc(-c2ccc(F)cc2)cc1C(N)=O	1.48 µM (active)	8.33 µM (active)	inactive	3.7 µM (active)	0.469 µM (active)
O=C(CCCCCCC(=O)Nc1cccnc1)NO	5.26 µM (active)	18.7 µM (active)	inactive	20.8 µM (active)	14.8 µM (active)
COc1cc([C@@H]2c3cc4c(cc3[C@H](O)[C@H]3COC(=O)[C@@H]23)OCO4)cc(OC)c1OC	0.0372 µM (active)	0.418 µM (active)	0.264 µM (active)	0.739 µM (active)	0.118 µM (active)
CN(C)c1ccc2cc(C(=O)N[C@@H](CCCN=C(N)CCl)C(=O)NCc3ccccc3)ccc2c1	7.43 µM (active)	inactive	inactive	inactive	7.43 µM (active)
CCCCOc1ccc(C(=O)Nc2ccc(F)cc2F)cc1	inactive	inactive	inactive	inactive	inactive
C=C(C)[C@@H]1CC[C@]2(C)CC[C@]3(C)[C@H](CC[C@@H]4[C@@]5(C)CC[C@H](O)C(C)(C)[C@H]5CC[C@]43C)[C@@H]12	inactive	inactive	inactive	inactive	inactive
CCOC(=O)C=C[C@H](C[C@@H]1CCNC1=O)NC(=O)[C@@H](CC(=O)[C@@H](NC(=O)c1cc(C)on1)C(C)C)Cc1ccc(F)cc1	inactive	inactive	inactive	inactive	inactive
COc1ccc(C(C)=O)c(O)c1	inactive	inactive	inactive	inactive	1.87 µM (active)
CC(Oc1ccc(O)cc1)(P(=O)(O)O)P(=O)(O)O	inactive	inactive	inactive	inactive	inactive
C#C[C@]1(O)CC[C@@H]2[C@@H]3CCC4=CC(=O)CC[C@@H]4[C@H]3CC[C@@]21CC	inactive	inactive	inactive	inactive	inactive
Nc1nc2c(c(=O)[nH]1)N(C=O)[C@H](CNc1ccc(C(=O)N[C@@H](CCC(=O)O)C(=O)O)cc1)CN2	inactive	inactive	inactive	inactive	inactive
CCOC(=O)C1=C(C)NC(=S)NC1c1cccc(O)c1 (stereo unspecified)	inactive	4.18 µM (active)	0.332 µM (active)	1.31 µM (active)	0.469 µM (active)

Structure (SMILES)	Potency [1]	Potency [2]	Potency [3]	Potency [4]	Potency [5]
Cc1cc(O)c2c(c1)C(=O)c1cccc(O)c1C2=O	inactive	inactive	inactive	inactive	inactive
CCCCCCCN(CC)CCCC(O)c1ccc(NS(C)(=O)=O)cc1 (stereo unspecified)	inactive	inactive	inactive	inactive	inactive
COC1=C(OC)C(=O)C(CC=C(C)CCC=C(C)CCC=C(C)CCC=C(C)CCC=C(C)CCC=C(C)CCC=C(C)CCC=C(C)CCC=C(C)CCC=C(C)C)=C(C)C1=O	inactive	inactive	inactive	inactive	inactive
N#Cc1cc(NC(=O)Nc2nnc(-c3ccncc3)s2)ccc1-c1cn[nH]c1	inactive	inactive	inactive	inactive	inactive
CC(Cc1ccc(O)c(O)c1)(NN)C(=O)O (stereo unspecified)	23.5 µM (active)	inactive	inactive	inactive	inactive
CC(C)(O)Cn1c(NC(=O)c2ccc(-c3cn[nH]c3)s2)nc2cc(CN3CCOCC3)ccc21	3.32 µM (active)	3.72 µM (active)	5.26 µM (active)	8.29 µM (active)	2.35 µM (active)
Nc1nc(=O)n([C@H]2CSC(CO)O2)cc1F (stereo partly specified)	inactive	inactive	inactive	inactive	inactive
COC(=O)[C@H](CCCN=C(N)N)NS(=O)(=O)c1ccc(C)cc1	inactive	inactive	inactive	inactive	inactive
CN(N=O)C(=O)N[C@H]1C(O)OC(CO)[C@@H](O)[C@H]1O (stereo partly specified)	inactive	inactive	inactive	inactive	inactive
Cn1cc(-c2ccc3ncc(Cc4ccc5ncccc5c4)n3n2)cn1	inactive	inactive	inactive	inactive	inactive
CCC(C)CCCCC(=O)N[C@@H](CCN)C(=O)NC(C(=O)N[C@H](CCN)C(=O)N[C@@H]1CCNC(=O)C([C@@H](C)O)NC(=O)[C@@H](CCN)NC(=O)[C@@H](CCN)NC(=O)[C@@H](CC(C)C)NC(=O)[C@H](Cc2ccccc2)NC(=O)[C@H](CCN)NC1=O)[C@@H](C)O (stereo partly drawn) ({Octanoyl(6-Me)}-[Dab][ξThr(3R)][dDab][dDab][Dab]F[dL][dDab][dDab][ξThr(3R)]; lactam 4-C)	inactive	inactive	inactive	inactive	inactive
COc1ccc(C=Cc2cc(OC)c(OC)c(OC)c2)cc1NC(=O)[C@H](N)CO	inactive	0.0059 µM (active)		0.0415 µM (active)	
C=CC1=C(C(=O)O)N2C(=O)[C@@H](NC(=O)C(=NO)c3csc(N)n3)[C@H]2SC1	inactive	inactive	inactive	inactive	inactive
N[C@H]1CN(c2c(F)cc3c(=O)c(C(=O)O)cn(C4C[C@@H]4F)c3c2Cl)CC12CC2 (stereo partly specified)	0.0033 µM (active)	inactive	inactive	inactive	inactive
O=C1CSC(=O)N1C(CCc1ccncc1)COc1ccc(-c2cccc([N+](=O)[O-])c2)cc1 (stereo unspecified)	6.62 µM (active)	inactive	inactive		7.43 µM (active)
CC(C)OC(=O)[C@H](C)N[P@](=O)(OC[C@H]1O[C@@H](n2ccc(=O)[nH]c2=O)[C@](C)(F)[C@H]1O)Oc1ccccc1	inactive	inactive	inactive	inactive	inactive
Cc1ccc([N+](=O)[O-])cc1S(=O)(=O)N(C)N=Cc1cnc2ccc(Br)cn12	0.0469 µM (active)	0.0209 µM (active)	0.118 µM (active)		0.235 µM (active)
COc1ccc(C[C@@H](C)[C@@H](C)Cc2ccc(OC)c(OC)c2)cc1OC	inactive	7.43 µM (active)	0.833 µM (active)		0.235 µM (active)
Cn1cc(C[C@@H](N)C(=O)O)c2ccccc21	inactive	inactive	inactive	inactive	inactive
COc1cc(OC)cc(-c2ccc3ncc4ccc(=O)n(-c5ccc(N6CCNCC6)c(C(F)(F)F)c5)c4c3c2)c1	3.32 µM (active)	7.43 µM (active)	11.8 µM (active)	18.6 µM (active)	2.96 µM (active)
CC(C)n1cnc2c(NCCc3ccc(O)cc3)nc(-c3csc4ccccc34)nc21	4.18 µM (active)	20.9 µM (active) and 20.6 µM (active)	26.4 µM (active)		11.8 µM (active)
C=C1CCC2[C@](C)(CO)C(O)CC[C@]2(C)C1CC=C1C(=O)OCC1O (stereo partly specified)	inactive	inactive		inactive	
C[C@H](CCC(=O)O)[C@H]1CCC2C3C[C@H](O)[C@@H]4C[C@H](O)CC[C@]4(C)C3CC[C@@]21C (stereo partly specified)	inactive	inactive	inactive		inactive
Cn1cnc2c(F)c(Nc3ccc(Br)cc3F)c(C(=O)NOCCO)cc21	inactive	inactive	inactive	inactive	inactive
CCCCCCCCCCCC(CC1OC(=O)C1CCCCCC)OC(=O)C(CC(C)C)NC=O (stereo unspecified)	inactive	inactive	inactive	inactive	inactive
